Experimental findings from PubChem BioAssay (NCI) are described below.

Where “and” joins values, the source holds several entries; their conditions need not be identical. Equal values may be shown once. Compounds without any hit were thinned out: in the full panel of roughly 83,000, 20% have a hit.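 A percent growth of 40 corresponds to 60% growth inhibition; 0 means no net growth; -100 means all cells died. Active threshold: below 10.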 Calls of active or inactive are those of the source.

Holding throughout (assay): NCI-60 one-dose screen, 48 h (100 = growth as untreated, 0 = no growth, -100 = all killed)
Settings in all cases: 10 µM unless noted

In assay [1] the test system is HCT-15 colon.
Assay [2] concerns HT29 colon.
Assay [3] deals with SNB-75 CNS.
Assay [4] has as its system SNB-19 CNS.
Assay [5] concerns U251 CNS.
The test system of assay [6] is PC-3 prostate.
For assay [7], the system named is SK-MEL-5 melanoma.
The test system of assay [8] is UACC-62 melanoma.
For assay [9], the system named is LOX IMVI melanoma.
Assay [10] relates to SK-MEL-28 melanoma.
Assay [11] deals with SK-MEL-2 melanoma.
Assay [12] concerns EKVX NSCLC.
For assay [13], the system named is SN12C renal.
Assay [14] relates to UO-31 renal.
Assay [15] deals with TK-10 renal.
Assay [16] has as its system ACHN renal.
Assay [17] concerns CAKI-1 renal.
Assay [18] deals with A498 renal.
In assay [19] the test system is CCRF-CEM leukemia.
The test system of assay [20] is MOLT-4 leukemia.

For `COc1ccc(/C=N/NC(=O)CN2CCN(c3cc4c(cc3F)c(=O)c(C(=O)O)cn4C3CC3)CC2)cc1O`, the growth in assay [1] was 109% (inactive); in assay [2] it was 96.1% (inactive); in assay [3] it was 106% (inactive); in assay [4], 94.4% (inactive); in [5], 95.3% (inactive); in [6], 93% (inactive). Further, the growth was 89.8% (inactive) in assay [7]; 97.6% (inactive) in [8]; 97.9% (inactive) in [9]; 109% (inactive) in assay [10]; 94.1% (inactive) in [11]; 112% (inactive) in assay [12]. Moreover, the growth in [13] is 99.1% (inactive); in assay [14], 94.6% (inactive); in [15], 89.6% (inactive); in assay [16], 106% (inactive); in [17], 111% (inactive); in [18] it was 104% (inactive). The growth in assay [19] is 92.7% (inactive); in assay [20], 82.7% (inactive).
Regarding `Cc1nc2sc(C(=O)Nc3cccc(Cl)c3C)c(N)c2cc1C(O)c1ccccc1` (stereo not given), the growth in assay [1] was 12.3% (inactive); in assay [2], 11.8% (inactive); in assay [3], 59.3% (inactive); in [4], 34.7% (inactive); in assay [5], 9.59% (active); in [6] it was 19.6% (inactive). Moreover, the growth was -37.5% (active) in assay [7]; 21.4% (inactive) in assay [8]; 20.5% (inactive) in assay [9]; 53.9% (inactive) in assay [10]; 38.9% (inactive) in assay [11]; 41.6% (inactive) in [12]. In addition, the growth in [13] was 9.22% (active); in [14] it was 40.6% (inactive); in [15], 49.7% (inactive); in [16], 22.5% (inactive); in assay [17], 30.9% (inactive); in assay [18] it was -11.6% (active). The growth is 20.4% (inactive) in [19] and 13% (inactive) in [20].
In the case of `CCCCCCCCCCCCCCCC(=O)O[C@@H]1[C@@H](O)[C@@H](O)C([C@H](NC(=O)[C@@H]2C[C@@H](CCC)CN2C)[C@H](C)Cl)O[C@@H]1SC` (stereo not given in full), the growth in assay [1] is 99.9% (inactive); in assay [2], 111% (inactive); in [3], 96.2% (inactive); in assay [4] it was 101% (inactive); in [5] it was 102% (inactive); in assay [6], 97.6% (inactive). Besides, the growth was 99.9% (inactive) in [7]; 104% (inactive) in assay [8]; 105% (inactive) in [9]; 112% (inactive) in assay [10]; 112% (inactive) in assay [11]; 100% (inactive) in [12]. Moreover, the growth in assay [13] is 104% (inactive); in assay [14], 77.2% (inactive); in assay [15], 115% (inactive); in [16], 95.4% (inactive); in [17] it was 96% (inactive); in assay [18], 101% (inactive). The growth was 101% (inactive) in assay [19] and 103% (inactive) in assay [20].
Turning to `COc1ccc2c(c1)c(C(=O)c1nc(-c3cn(C)c4ccccc34)no1)cn2C`, the growth in [1] is 82.9% (inactive); in assay [2], 88.8% (inactive); in assay [3], 108% (inactive); in assay [4] it was 92.8% (inactive); in assay [5], 101% (inactive); in assay [6] it was 83.8% (inactive). The growth in assay [7] was 82.2% (inactive); in assay [8], 76.6% (inactive); in [9], 103% (inactive); in assay [10], 93.4% (inactive); in [11], 101% (inactive); in [12] it was 103% (inactive). For the same compound, the growth is 89.5% (inactive) in assay [13]; 77.2% (inactive) in assay [14]; 91.7% (inactive) in [15]; 95.9% (inactive) in assay [16]; 94.1% (inactive) in assay [17]; 87.7% (inactive) in [18]. The growth in assay [19] is 87.9% (inactive); in assay [20], 94.2% (inactive).
For `Cc1c(CC(=O)OCCO)cc(-c2ccc(Cl)cc2)n1-c1ccccc1`, the growth is 94.4% (inactive) in assay [1]; 101% (inactive) in [2]; 65.9% (inactive) in assay [3]; 95.3% (inactive) in assay [4]; 91.7% (inactive) in assay [5]; 101% (inactive) in assay [6]. The growth was 88.8% (inactive) in [7]; 77.7% (inactive) in assay [8]; 94% (inactive) in assay [9]; 109% (inactive) in assay [10]; 103% (inactive) in assay [11]; 95.5% (inactive) in assay [12]. Also, the growth in [13] was 92.4% (inactive); in assay [14] it was 75.5% (inactive); in assay [15] it was 115% (inactive); in assay [16] it was 100% (inactive); in assay [17] it was 87.6% (inactive); in [18], 87.9% (inactive). For the same compound, the growth in assay [19] was 99% (inactive); in [20], 91.4% (inactive).
Regarding `O=Nc1c(O)ccc2ccccc12`, the growth in assay [1] was 43% (inactive) and 103% (inactive); in assay [2] it was 24.7% (inactive) and 109% (inactive); in assay [3] it was 114% (inactive); in [4], 105% (inactive) and 106% (inactive); in assay [5] it was 99.4% (inactive); in assay [6], 6.57% (active) and 72.4% (inactive). Moreover, the growth in assay [7] is 80.9% (inactive) and 82.8% (inactive); in [8], 21.2% (inactive) and 87.4% (inactive); in [9], 3.68% (active) and 73.6% (inactive); in [10], 83% (inactive) and 102% (inactive); in assay [11], 36.5% (inactive) and 107% (inactive); in assay [12], 91.4% (inactive). Besides, the growth in assay [13] was 4.86% (active) and 93.6% (inactive); in [14] it was 55.3% (inactive) and 52.1% (inactive); in assay [15] it was 115% (inactive); in assay [16] it was 57.7% (inactive) and 83.3% (inactive); in assay [17] it was 71.2% (inactive) and 96.3% (inactive); in assay [18], 84.6% (inactive) and 99.1% (inactive). Further, the growth was 20.6% (inactive) and 58.4% (inactive) in assay [19]; 71.3% (inactive) and 72.6% (inactive) in assay [20].
Turning to `Cn1ccnc1CN1CCSC(C(=O)Nc2ccccc2)C1` (stereo not given), the growth in assay [1] is 95.4% (inactive); in assay [2], 95.1% (inactive); in [3], 79.5% (inactive); in assay [4], 93% (inactive); in assay [5], 93.1% (inactive); in [6] it was 92.3% (inactive). Besides, the growth in [7] was 95.4% (inactive); in assay [8], 87.7% (inactive); in [9], 98.7% (inactive); in assay [10] it was 100% (inactive); in [11], 102% (inactive); in [12] it was 106% (inactive). Besides, the growth in assay [13] was 91.4% (inactive); in assay [14], 89.2% (inactive); in assay [15], 101% (inactive); in [16] it was 93.2% (inactive); in assay [17] it was 89.2% (inactive); in assay [18], 97% (inactive). Moreover, the growth in assay [19] was 80.9% (inactive); in [20], 94.3% (inactive).
